CYP2C9 inhib – inhibitors of human CYP2C9. P11712. CYP2C9 Supersomes, luciferin-H conversion, luminescence. inhibition, % at 5 µM. 96,000 compounds, 20% hits. AID 777;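 active means blocking of liver enzyme CYP2C9 beyond about 50% at 5 µM, limit read from the data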
CYP2C19 inh – blocks human cytochrome P450 2C19 | P33261 | 96,000 compounds, 21% hits | CYP2C19 Supersomes, luciferin-H EGE luminescence, 30 min | inhibition, % at 5 µM;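 active means CYP2C19 inhibition above a set limit at 5 µM in the primary screen, cut at about 50% in these data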;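 further: plate controls were negative control wells for no effect and 2.5 mM tranylcypromine positive control for full effect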
CYP2C19 act – cytochrome P450 2C19 (human) activation; activation factor at 5 µM; recombinant CYP2C19, luciferin-H EGE luminescence; hits give high values; 0 = fully inhibited enzyme, 1 = untreated enzyme; 96,000 tested, under 10 active; AID 1025; P33261;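 active means activation factor of at least 2 at 5 µM in the primary screen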;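 further: 0 = wells with 2.5 mM tranylcypromine and 1 = vehicle-only wells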
CYP2C9 activ – activators of human CYP2C9. AID 1024. recombinant CYP2C9, luciferin-H conversion, luminescence; hits give high values; factor 1 = untreated enzyme, 0 = blocked. 96,000 compounds, 1.4% hits. activation factor at 5 µM;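 active means activation factor of 2 or more for CYP2C9 at a 5 µM dose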;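 further: 0 = sulfaphenazole-blocked wells and 1 = vehicle-only wells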
An asterisk follows results filed as active. In the library only some 31% were active in any assay of this set; here they are far more common.

SMILES	CYP2C9 inhib	CYP2C19 inh	CYP2C19 act	CYP2C9 activ
OC1(c2cccc(F)c2)CCN(Cc2ccncc2)CC1	2	65*	0.3	1
Cc1cc(C)nc(SCc2nnc(SCC(=O)N3CCCc4ccccc43)n2C)n1	-50	11	0.9	1.5
Cc1ccccc1NC(=O)C(C)c1cccc(C(=O)c2ccccc2)c1 (stereo unspecified)	78*	91*	0.1	0.2
O=C(NCc1ccc(OC(F)(F)F)cc1)C1CC(c2c(Cl)cccc2Cl)=NO1 (stereo unspecified)	48	87*	0.1	0.5
CCOC(=O)c1ccc(NC(=O)C(=O)NCc2ccncc2)cc1	51*	42	0.6	0.5
COc1cnn(-c2cc(Oc3ccc(C)cc3)ncn2)c(=O)c1Cl	7	74*	0.3	0.9
CCn1c(C)cc(=S)c2ccccc21	1	4	1	1
CCCCOC(=O)C1=C(C)Nc2ncnn2C1c1cccc(OC)c1OC (stereo unspecified)	58*	82*	0.2	0.4
CCSc1nc(=O)n(-c2ccccc2)c(C)c1C(C)=O	-6	4	1	1.1
Cc1cccc(N(C)S(=O)(=O)c2ccc3[nH]c(=O)c(=O)[nH]c3c2)c1	49	-3	1	0.5
NC(=O)CC1NC(=O)c2ccccc21 (stereo unspecified)	0	-5	1.1	1
O=C1C(=O)N(Cc2cccnc2)C(c2ccccn2)/C1=C(/O)c1ccc(F)cc1 (stereo unspecified)	71*	-7	1.1	0.3
CC(C)CNC(=O)CSc1nnc(-c2ccccn2)n1Cc1ccccc1	72*	80*	0.2	0.3
O=C(Nc1ccc(Cl)cc1)N1CCN(c2ccc3nnc(-c4ccc(F)cc4)n3n2)CC1	56*	40	0.6	0.4
O=C(COc1ccc([N+](=O)[O-])cc1)Nc1ccc(C(=O)NCc2cccnc2)cc1	16	12	0.9	0.8
C(=N\n1cnnc1)/c1ccc(-c2ccccc2)cc1	98*	99*	0	0
c1ccc(N2CCN(Cc3cn4cccnc4n3)CC2)cc1	-14	33	0.7	1.1
CCn1ncc2c(OCc3ccc(C#N)cc3)cc(C)nc21	63*	64*	0.4	0.4
COC(=O)Nc1ccc(S(=O)(=O)Nc2ccccc2F)cc1	24	50*	0.5	0.8
Cc1cc(C)nc(-n2nc(C)cc2NC(=O)CN2CCCC(C)C2)n1 (stereo unspecified)	48	36	0.6	0.5
OC(CNCC1CCCO1)Cn1c2ccc(Cl)cc2c2cc(Cl)ccc21 (stereo unspecified)	-10	-6	1.1	1.1
COc1nnc(-c2ccc(N3CCCCC3)c(NC(C)=O)c2)c2ccccc12	66*	54*	0.5	0.3
CCc1ccc(/C=N/NC(=O)c2cc(C3CC3)nc3ccc(Br)cc23)s1	36	10	0.9	0.6
COc1cc(/C=N/n2cnnc2)ccc1OC(=O)c1ccncc1	33	30	0.7	0.7
O=C(CSc1cccc2cccnc12)NCc1ccco1	-47	6	0.9	1.5
N#CCSc1nnc(-c2cccnc2)n1-c1ccccc1	-5	-8	1.1	1
O=C(CSc1nnc(-c2cnccn2)n1Cc1ccco1)c1ccc2ccccc2c1	54*	4	1	0.5
